Reference: PubChem BioAssay (EPA / NIEHS)
Results filed as inconclusive are left out. Activity calls are given as the source filed them. The calls were made as follows, unless noted: active = hit-call score of the fitted dose curve at least 0.9, where 1 is the maximum; inactive = score below 0.9.

What was measured:
[1] = read-out: Phosphatase and tensin (PTEN), PTEN (gene 5728); experiment: LTEA_HepaRG_PTEN: Life Technologies and Expression Analysis (LTEA) Assay for Phosphatase and tensin (PTEN) using HepaRG (AID 2283523); conditions: mRNA level, 48 h; actives raise or lower the signal
Method in brief: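 Expression of PTEN is quantified in the human liver line HepaRG following two days of dosing (top concentration 100 uM, half-log dilutions, 0.5% DMSO). Values derive from bidirectional curve fitting relative to DMSO controls.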

[2] = read-out: solute carrier (SLC22A1), SLC22A1 (gene 6580); experiment: LTEA_HepaRG_SLC22A1: Life Technologies and Expression Analysis (LTEA) Assay for solute carrier (SLC22A1) using HepaRG (AID 2283524); conditions: mRNA level, 48 h; actives raise or lower the signal;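 as to AC50: differentiated human HepaRG liver cells in serum-free induction medium; TaqMan qRT-PCR normalized to ACTB GAPDH and POLR2A housekeeping genes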
Method in brief: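 Transcript induction or suppression of SLC22A1 in human HepaRG cultures is scored after 48 h chemical treatment, with DMSO (0.5%) as baseline for bidirectional fitting. Concentrations span eight half-log points topping at 100 uM.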

[3] = read-out: Pyruvate Dehydrogenase Kinase 4 (PDK4), PDK4 (gene 5166); experiment: LTEA_HepaRG_PDK4: Life Technologies and Expression Analysis (LTEA) Assay for Pyruvate Dehydrogenase Kinase 4 (PDK4) using HepaRG (AID 2283525); conditions: mRNA level, 48 h; actives raise or lower the signal
Method in brief: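 Eight-point, half-log concentration series (max 100 uM, 0.5% DMSO) applied to differentiated HepaRG cells for 48 h in duplicate. Endpoint: PDK4 mRNA induction or repression by qRT-PCR against DMSO baseline.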

[4] = read-out: NAD(P)H dehydrogenase [quinone] 1 (NQO1), NQO1 (gene 1728); experiment: LTEA_HepaRG_NQO1: Life Technologies and Expression Analysis (LTEA) Assay for NAD(P)H dehydrogenase [quinone] 1 (NQO1) using HepaRG (AID 2283526); conditions: mRNA level, 48 h; actives raise or lower the signal
Method in brief: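 qRT-PCR read-out (Fluidigm TaqMan), normalized to three housekeeping genes, after 48 h chemical exposure of HepaRG cells. Concentrations: eight points, top 100 uM, half-log steps, 0.5% DMSO vehicle. Gain or loss of signal fitted relative to DMSO.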

[5] = read-out: Nuclear factor erythroid 2-related factor 2 (Homo sapiens) (UniProt Q16236); experiment: LTEA_HepaRG_NFE2L2: Life Technologies and Expression Analysis (LTEA) Assay for Nuclear factor erythroid 2-related factor 2 (NFE2L2) Transcription Factor using HepaRG (AID 2283527); conditions: mRNA level, 48 h; actives raise or lower the signal
Method in brief: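 Human liver HepaRG line treated in duplicate for 48 h with an eight-point series topping at 100 uM. Gene expression of NFE2L2 by qRT-PCR, bidirectionally fitted against the vehicle control.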

[6] = read-out: succinate dehydrogenase complex iron sulfur subunit B (SDHB), SDHB (gene 6390); experiment: LTEA_HepaRG_SDHB: Life Technologies and Expression Analysis (LTEA) Assay for succinate dehydrogenase complex iron sulfur subunit B (SDHB) using HepaRG (AID 2283528); conditions: mRNA level, 48 h; actives raise or lower the signal
Method in brief: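 HepaRG, 48 h exposure, 8-pt half-log series from 100 uM in 0.5% DMSO, duplicates. Readout: SDHB mRNA by Fluidigm qRT-PCR vs housekeeping genes; bidirectional fit relative to DMSO.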

[7] = read-out: Signal transducer and activator of transcription 3 (Homo sapiens) (UniProt P40763); experiment: LTEA_HepaRG_STAT3: Life Technologies and Expression Analysis (LTEA) Assay for Signal transducer and activator of transcription (STAT3) using HepaRG (AID 2283529); conditions: mRNA level, 48 h; actives raise or lower the signal
Method in brief: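 In this transcriptional endpoint, HepaRG cultures receive test chemicals at up to 100 uM for 48 h, tested in duplicate. STAT3 mRNA is normalized to ACTB, GAPDH and POLR2A.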

[8] = read-out: solute carrier (SLCO1B1), SLCO1B1 (gene 10599); experiment: LTEA_HepaRG_SLCO1B1: Life Technologies and Expression Analysis (LTEA) Assay for solute carrier (SLCO1B1) using HepaRG (AID 2283530); conditions: mRNA level, 48 h; actives raise or lower the signal
Method in brief: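 Gain or loss of SLCO1B1 mRNA is fitted against the 0.5% DMSO vehicle in human HepaRG liver cells treated 48 h at up to 100 uM in half-log steps. Expression comes from qRT-PCR normalized to endogenous controls.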

[9] = read-out: sulfotransferase 2A1 (SULT2A1), SULT2A1 (gene 6822); experiment: LTEA_HepaRG_SULT2A1: Life Technologies and Expression Analysis (LTEA) Assay for sulfotransferase 2A1 (SULT2A1) using HepaRG (AID 2283531); conditions: mRNA level, 48 h; actives raise or lower the signal
Method in brief: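 Cells were plated and cultured 48 h, switched to serum-free induction medium, then dosed in duplicate for 48 h (8 concentrations, max 100 uM). RNA was isolated and SULT2A1 expression measured by qRT-PCR; gain or loss of signal fitted relative to DMSO.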

[10] = read-out: Transforming Growth Factor (TGFA), TGFA (gene 7039); experiment: LTEA_HepaRG_TGFA: Life Technologies and Expression Analysis (LTEA) Assay for Transforming Growth Factor (TGFA) using HepaRG (AID 2283532); conditions: mRNA level, 48 h; actives raise or lower the signal
Method in brief: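 Gene expression of TGFA was quantified by qRT-PCR after human HepaRG cells were treated for 48 h with test chemicals (eight concentrations, highest 100 uM, 0.5% DMSO). Activity in either direction was fitted relative to DMSO.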

[11] = read-out: Transforming Growth Factor (TGFB1), TGFB1 (gene 7040); experiment: LTEA_HepaRG_TGFB1: Life Technologies and Expression Analysis (LTEA) Assay for Transforming Growth Factor (TGFB1) Transporter using HepaRG (AID 2283533); conditions: mRNA level, 48 h; actives raise or lower the signal
Method in brief: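 Expression change of TGFB1 in human HepaRG cells is measured after a 48 h chemical exposure, up to 100 uM in 0.5% DMSO vehicle. Curves are fitted in both directions relative to the DMSO baseline.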

TIMP1, TIMP1 (gene 7076) = experiment: LTEA_HepaRG_TIMP1: Life Technologies and Expression Analysis (LTEA) Assay for TIMP1 using HepaRG (AID 2283534); conditions: mRNA level, 48 h; actives raise or lower the signal;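 also: TaqMan qRT-PCR signal normalized to ACTB GAPDH and POLR2A housekeeping genes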
Method in brief: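 We dosed human liver HepaRG cultures for 48 hours with up to 100 uM test chemical and measured TIMP1 expression by qRT-PCR. Activity in either direction is fitted relative to the 0.5% DMSO vehicle.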

[12] = read-out: Tumor necrosis factor receptor 1 (TNFRSF1A), TNFRSF1A (gene 7132); experiment: LTEA_HepaRG_TNFRSF1A: Life Technologies and Expression Analysis (LTEA) Assay for Tumor necrosis factor receptor 1 (TNFRSF1A) using HepaRG (AID 2283535); conditions: mRNA level, 48 h; actives raise or lower the signal
Method in brief: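 Expression of TNFRSF1A in human HepaRG liver cells was measured by qRT-PCR 48 h after chemical dosing (maximum 100 uM). Bidirectional curve fitting used 0.5% DMSO as baseline.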

[13] = read-out: Thyroid Hormone Responsive (THRSP), THRSP (gene 7069); experiment: LTEA_HepaRG_THRSP: Life Technologies and Expression Analysis (LTEA) Assay for Thyroid Hormone Responsive (THRSP) using HepaRG (AID 2283536); conditions: mRNA level, 48 h; actives raise or lower the signal
Method in brief: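 Cell model: human HepaRG, approx. 100,000 cells/well, 0.5% DMSO vehicle. Exposure lasts 48 h; phenobarbital 1 mM serves as induction positive control. Gene expression is measured by qRT-PCR against three endogenous control genes.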

[14] = read-out: Cellular tumor antigen p53 (Homo sapiens) (UniProt P04637); experiment: LTEA_HepaRG_TP53: Life Technologies and Expression Analysis (LTEA) Assay for Tumor Protein P53 (TP53) using HepaRG (AID 2283537); conditions: mRNA level, 48 h; actives raise or lower the signal
Method in brief: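 HepaRG, 48 h exposure, top 100 uM, half-log 8-point, 0.5% DMSO vehicle, duplicates. Read: TP53 mRNA by TaqMan qRT-PCR, normalised to ACTB/GAPDH/POLR2A; bidirectional fit vs DMSO.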

[15] = read-out: UDP glucuronosyltransferase (UGT1A1), UGT1A1 (gene 54658); experiment: LTEA_HepaRG_UGT1A1: Life Technologies and Expression Analysis (LTEA) Assay for UDP glucuronosyltransferase (UGT1A1) using HepaRG (AID 2283538); conditions: mRNA level, 48 h; actives raise or lower the signal
Method in brief: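 HepaRG, 48 h chemical exposure (top 100 uM, half-log 8-pt, 0.5% DMSO vehicle), duplicate wells; qRT-PCR (TaqMan, Fluidigm array) for UGT1A1 mRNA, housekeeping-normalized; bidirectional curve fit vs DMSO baseline.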

[16] = read-out: UDP glucuronosyltransferase (UGT1A6), UGT1A6 (gene 54578); experiment: LTEA_HepaRG_UGT1A6: Life Technologies and Expression Analysis (LTEA) Assay for UDP glucuronosyltransferase (UGT1A6) using HepaRG (AID 2283539); conditions: mRNA level, 48 h; actives raise or lower the signal
Method in brief: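 Endpoint is UGT1A6 transcript induction or loss in a human liver cell line, quantified by TaqMan qRT-PCR 48 h after dosing. Concentrations ran from 100 uM downward in half-log steps in 0.5% DMSO; activity was fitted in both directions versus vehicle.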

[17] = read-out: X-box binding protein 1 (XBP1), XBP1 (gene 7494); experiment: LTEA_HepaRG_XBP1: Life Technologies and Expression Analysis (LTEA) Assay for X-box binding protein 1 (XBP1) using HepaRG (AID 2283540); conditions: mRNA level, 48 h; actives raise or lower the signal
Method in brief: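 Human HepaRG monolayers receive test chemical for 48 h across an eight-point half-log series starting at 100 uM. XBP1 mRNA gain or loss is scored against DMSO by qRT-PCR.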

[18] = ATG_XTT_Cytotoxicity: Cytotoxicity Assessment in the Attagene TRANS-FACTORIAL HepG2 Assay (AID 2283584; active = hit-call score of the fitted dose curve at least 0.9, where 1 is the maximum)
Method in brief: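 Transfect HepG2 with GAL4-UAS reporter units, dose compound, incubate 24 h, then measure viable cell number by XTT. Fit concentration response against DMSO baseline.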

Measured: AC50

Signal transducer and activator of transcription 3 (Homo sapiens), sequence (P40763 whole entry, looked up): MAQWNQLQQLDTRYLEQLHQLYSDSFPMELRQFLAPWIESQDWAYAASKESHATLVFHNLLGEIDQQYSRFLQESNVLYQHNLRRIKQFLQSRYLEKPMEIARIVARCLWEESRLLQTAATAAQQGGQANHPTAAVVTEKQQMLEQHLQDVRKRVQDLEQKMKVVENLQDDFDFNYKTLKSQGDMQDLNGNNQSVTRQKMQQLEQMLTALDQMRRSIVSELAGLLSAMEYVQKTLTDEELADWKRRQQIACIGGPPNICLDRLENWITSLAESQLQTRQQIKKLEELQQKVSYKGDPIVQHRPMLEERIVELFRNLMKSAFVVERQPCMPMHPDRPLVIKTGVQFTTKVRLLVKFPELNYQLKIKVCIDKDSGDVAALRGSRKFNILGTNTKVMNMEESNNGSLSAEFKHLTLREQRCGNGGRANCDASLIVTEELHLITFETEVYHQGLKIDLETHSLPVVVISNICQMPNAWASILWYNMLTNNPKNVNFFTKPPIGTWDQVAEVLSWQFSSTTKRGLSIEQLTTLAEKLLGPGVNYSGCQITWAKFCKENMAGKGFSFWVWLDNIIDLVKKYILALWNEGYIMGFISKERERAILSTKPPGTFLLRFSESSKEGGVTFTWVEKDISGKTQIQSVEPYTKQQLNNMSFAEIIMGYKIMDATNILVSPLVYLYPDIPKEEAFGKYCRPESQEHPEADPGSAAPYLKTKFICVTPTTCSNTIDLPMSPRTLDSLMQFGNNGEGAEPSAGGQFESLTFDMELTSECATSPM
Cellular tumor antigen p53 (Homo sapiens), sequence (P04637 whole entry, looked up): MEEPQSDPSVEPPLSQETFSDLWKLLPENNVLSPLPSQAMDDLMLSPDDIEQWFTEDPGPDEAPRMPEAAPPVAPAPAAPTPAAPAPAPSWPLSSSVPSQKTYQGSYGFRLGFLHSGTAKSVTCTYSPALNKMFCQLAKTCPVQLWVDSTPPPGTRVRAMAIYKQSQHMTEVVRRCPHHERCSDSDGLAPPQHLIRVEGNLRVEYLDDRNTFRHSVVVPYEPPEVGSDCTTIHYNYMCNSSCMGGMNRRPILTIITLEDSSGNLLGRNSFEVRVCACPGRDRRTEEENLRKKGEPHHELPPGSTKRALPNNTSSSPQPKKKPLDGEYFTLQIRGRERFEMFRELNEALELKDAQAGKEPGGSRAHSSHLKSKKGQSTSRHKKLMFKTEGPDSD
Nuclear factor erythroid 2-related factor 2 (Homo sapiens), sequence (Q16236 whole entry, looked up): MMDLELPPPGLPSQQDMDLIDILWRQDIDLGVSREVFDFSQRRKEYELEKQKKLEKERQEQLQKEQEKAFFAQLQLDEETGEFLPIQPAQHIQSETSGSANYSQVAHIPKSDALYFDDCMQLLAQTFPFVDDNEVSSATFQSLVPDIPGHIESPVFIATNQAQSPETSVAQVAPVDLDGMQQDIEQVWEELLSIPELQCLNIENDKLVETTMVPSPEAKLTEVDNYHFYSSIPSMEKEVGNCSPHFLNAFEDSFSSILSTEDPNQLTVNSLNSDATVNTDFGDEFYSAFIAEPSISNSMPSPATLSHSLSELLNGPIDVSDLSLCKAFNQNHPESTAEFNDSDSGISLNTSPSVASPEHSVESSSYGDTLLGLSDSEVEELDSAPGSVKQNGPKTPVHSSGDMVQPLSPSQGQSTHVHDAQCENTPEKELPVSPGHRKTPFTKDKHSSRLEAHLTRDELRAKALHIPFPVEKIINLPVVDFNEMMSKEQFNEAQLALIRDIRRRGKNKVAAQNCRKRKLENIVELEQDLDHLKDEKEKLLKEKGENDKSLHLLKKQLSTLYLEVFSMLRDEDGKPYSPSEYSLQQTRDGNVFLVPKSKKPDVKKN

C[C@]12C=CC(=O)C=C1CC[C@H]1[C@@H]3C[C@@H](O)[C@](O)(C(=O)CO)[C@@]3(C)C[C@H](O)[C@@]12F
inactive: all assays above

O=C(O)c1ccc2c(c1)nc(C(=O)NC1CCN(C3CC3)CC1)n2Cc1cc(-c2ccc(Cl)s2)on1
not listed: [18]
inactive: all other assays above

CCCCN1C(=O)[C@@H]([C@H](O)C2CCCCC2)NC(=O)C12CCN(Cc1ccc(Oc3ccc(C(=O)O)cc3)cc1)CC2
active: [1] 2980 nM | [2] 1720 nM | [3] 2610 nM | [4] 4600 nM | [5] 2000 nM | [6] 1560 nM | [7] 3210 nM | [8] 1920 nM | [9] 3910 nM | [11] 340 nM | [12] 6080 nM | [13] 1270 nM | [15] 2790 nM | [16] 10000 nM | [17] 3250 nM
inactive: [10] | TIMP1, TIMP1 (gene 7076) | [14]
